Positions count from the first letter of the chain named. In all, about 16,000 sequences were measured (“ka relative to ugcaugu”: median about 0.0091, highest 2% from about 0.032 on). The full list was thinned out, with the highest values kept by preference.
T1: RBFOX1 RRM (Homo sapiens, UniProt Q9NWB1 109-208)
T1 sequence: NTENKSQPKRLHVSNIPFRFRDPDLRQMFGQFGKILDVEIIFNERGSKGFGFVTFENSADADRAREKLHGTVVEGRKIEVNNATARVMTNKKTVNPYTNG

B1: CCUAUCU (DNA:RNA)
RNA: GGGAGACCGGAAUUCAGAUUGUCCCCUAUCUUUAAAUCCCGUCGUAGCCACCA
DNA 1: CAATCTGAATTCCGGTCTCCC
DNA 2: TGGTGGCTACGACGGGATT
B2: UCGUAUU (DNA:RNA)
RNA: B1 RNA with C25U, U27G, A28U, U29A, C30U
DNA 1: CAATCTGAATTCCGGTCTCCC
DNA 2: TGGTGGCTACGACGGGATT
B3: AAACUUG (DNA:RNA)
RNA: B1 RNA with C25A, C26A, U27A, A28C, C30U, U31G
DNA 1: CAATCTGAATTCCGGTCTCCC
DNA 2: TGGTGGCTACGACGGGATT
B4: CUCACCC (DNA:RNA)
RNA: B1 RNA with C26U, U27C, U29C, U31C
DNA 1: CAATCTGAATTCCGGTCTCCC
DNA 2: TGGTGGCTACGACGGGATT
B5: AACGCAA (DNA:RNA)
RNA: GGGAGACCGGAAUUCAGAUUGUCCAACGCAAUUAAAUCCCGUCGUAGCCACCA
DNA 1: CAATCTGAATTCCGGTCTCCC
DNA 2: TGGTGGCTACGACGGGATT
B6: CCUCACG (DNA:RNA)
RNA: B1 RNA with A28C, U29A, U31G
DNA 1: CAATCTGAATTCCGGTCTCCC
DNA 2: TGGTGGCTACGACGGGATT
B7: CAAGGGU (DNA:RNA)
RNA: B5 RNA with A25C, C27A, C29G, A30G, A31U
DNA 1: CAATCTGAATTCCGGTCTCCC
DNA 2: TGGTGGCTACGACGGGATT
B8: UUGAGUG (DNA:RNA)
RNA: B1 RNA with C25U, C26U, U27G, U29G, C30U, U31G
DNA 1: CAATCTGAATTCCGGTCTCCC
DNA 2: TGGTGGCTACGACGGGATT
B9: UUUCAGA (DNA:RNA)
RNA: B5 RNA with A25U, A26U, C27U, G28C, C29A, A30G
DNA 1: CAATCTGAATTCCGGTCTCCC
DNA 2: TGGTGGCTACGACGGGATT
B10: UUGAUUG (DNA:RNA)
RNA: B1 RNA with C25U, C26U, U27G, C30U, U31G
DNA 1: CAATCTGAATTCCGGTCTCCC
DNA 2: TGGTGGCTACGACGGGATT
B11: UUGAUCC (DNA:RNA)
RNA: B1 RNA with C25U, C26U, U27G, U31C
DNA 1: CAATCTGAATTCCGGTCTCCC
DNA 2: TGGTGGCTACGACGGGATT
B12: UUGUUGA (DNA:RNA)
RNA: B5 RNA with A25U, A26U, C27G, G28U, C29U, A30G
DNA 1: CAATCTGAATTCCGGTCTCCC
DNA 2: TGGTGGCTACGACGGGATT
B13: UUGAGUC (DNA:RNA)
RNA: B1 RNA with C25U, C26U, U27G, U29G, C30U, U31C
DNA 1: CAATCTGAATTCCGGTCTCCC
DNA 2: TGGTGGCTACGACGGGATT
B14: UUCUGAA (DNA:RNA)
RNA: B5 RNA with A25U, A26U, G28U, C29G
DNA 1: CAATCTGAATTCCGGTCTCCC
DNA 2: TGGTGGCTACGACGGGATT
B15: UUGAUUC (DNA:RNA)
RNA: B1 RNA with C25U, C26U, U27G, C30U, U31C
DNA 1: CAATCTGAATTCCGGTCTCCC
DNA 2: TGGTGGCTACGACGGGATT
B16: UUGAGAG (DNA:RNA)
RNA: B5 RNA with A25U, A26U, C27G, G28A, C29G, A31G
DNA 1: CAATCTGAATTCCGGTCTCCC
DNA 2: TGGTGGCTACGACGGGATT
B17: UCCUUGA (DNA:RNA)
RNA: B5 RNA with A25U, A26C, G28U, C29U, A30G
DNA 1: CAATCTGAATTCCGGTCTCCC
DNA 2: TGGTGGCTACGACGGGATT
B18: UUGAUGA (DNA:RNA)
RNA: B1 RNA with C25U, C26U, U27G, C30G, U31A
DNA 1: CAATCTGAATTCCGGTCTCCC
DNA 2: TGGTGGCTACGACGGGATT
B19: UUUCUGA (DNA:RNA)
RNA: B1 RNA with C25U, C26U, A28C, C30G, U31A
DNA 1: CAATCTGAATTCCGGTCTCCC
DNA 2: TGGTGGCTACGACGGGATT
B20: UCUCAAG (DNA:RNA)
RNA: B1 RNA with C25U, A28C, U29A, C30A, U31G
DNA 1: CAATCTGAATTCCGGTCTCCC
DNA 2: TGGTGGCTACGACGGGATT
B21: UCUUGAA (DNA:RNA)
RNA: B5 RNA with A25U, A26C, C27U, G28U, C29G
DNA 1: CAATCTGAATTCCGGTCTCCC
DNA 2: TGGTGGCTACGACGGGATT
B22: CUGUACU (DNA:RNA)
RNA: B1 RNA with C26U, U27G, A28U, U29A
DNA 1: CAATCTGAATTCCGGTCTCCC
DNA 2: TGGTGGCTACGACGGGATT
B23: UAUUACG (DNA:RNA)
RNA: B1 RNA with C25U, C26A, A28U, U29A, U31G
DNA 1: CAATCTGAATTCCGGTCTCCC
DNA 2: TGGTGGCTACGACGGGATT
B24: ACCUGUG (DNA:RNA)
RNA: B5 RNA with A26C, G28U, C29G, A30U, A31G
DNA 1: CAATCTGAATTCCGGTCTCCC
DNA 2: TGGTGGCTACGACGGGATT
B25: GAUAUAG (DNA:RNA)
RNA: B1 RNA with C25G, C26A, C30A, U31G
DNA 1: CAATCTGAATTCCGGTCTCCC
DNA 2: TGGTGGCTACGACGGGATT
B26: CUUAACU (DNA:RNA)
RNA: B1 RNA with C26U, U29A
DNA 1: CAATCTGAATTCCGGTCTCCC
DNA 2: TGGTGGCTACGACGGGATT
B27: AAGGGCU (DNA:RNA)
RNA: B5 RNA with C27G, C29G, A30C, A31U
DNA 1: CAATCTGAATTCCGGTCTCCC
DNA 2: TGGTGGCTACGACGGGATT
B28: UUAAAUG (DNA:RNA)
RNA: B1 RNA with C25U, C26U, U27A, U29A, C30U, U31G
DNA 1: CAATCTGAATTCCGGTCTCCC
DNA 2: TGGTGGCTACGACGGGATT
B29: UUGAAUG (DNA:RNA)
RNA: B1 RNA with C25U, C26U, U27G, U29A, C30U, U31G
DNA 1: CAATCTGAATTCCGGTCTCCC
DNA 2: TGGTGGCTACGACGGGATT
B30: UUGAAUC (DNA:RNA)
RNA: B1 RNA with C25U, C26U, U27G, U29A, C30U, U31C
DNA 1: CAATCTGAATTCCGGTCTCCC
DNA 2: TGGTGGCTACGACGGGATT
B31: GCUUGAU (DNA:RNA)
RNA: B1 RNA with C25G, A28U, U29G, C30A
DNA 1: CAATCTGAATTCCGGTCTCCC
DNA 2: TGGTGGCTACGACGGGATT

biological target: T1, RBFOX1 RRM; experiment: EMSA; HiTS-Eq, 1 nM pool, 10 min; buffer printed only for the single-RNA assays: 10 mM Tris pH 7.5, 150 mM NaCl, 3.4 mM EDTA, 0.001% NP-40, 30 C; details: tags: His6 N-terminal (pET28a); label: 5' 32P
In short: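 Purified wild-type or mutant RbFox RRM at increasing concentrations was equilibrated with 1 nM of 5′-radiolabelled RNA carrying 7 randomized nucleotides for 10 min in 50 µL. Unbound RNA was separated by 8% native PAGE and sequenced. Relative association constants came from read-count changes of each RNA species compared with the control reaction, normalised to the cognate motif.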

Binder	binding signal
B1	0.00242 KA relative to UGCAUGU
B2	0.00649 KA relative to UGCAUGU
B3	0.0047 KA relative to UGCAUGU
B4	0.00285 KA relative to UGCAUGU
B5	0.00455 KA relative to UGCAUGU
B6	0.00492 KA relative to UGCAUGU
B7	0.00279 KA relative to UGCAUGU
B8	0.0333 KA relative to UGCAUGU
B9	0.0123 KA relative to UGCAUGU
B10	0.0356 KA relative to UGCAUGU
B11	0.0141 KA relative to UGCAUGU
B12	0.0329 KA relative to UGCAUGU
B13	0.0173 KA relative to UGCAUGU
B14	0.0233 KA relative to UGCAUGU
B15	0.0169 KA relative to UGCAUGU
B16	0.0165 KA relative to UGCAUGU

Binder	binding signal
B17	0.0113 KA relative to UGCAUGU
B18	0.0228 KA relative to UGCAUGU
B19	0.0328 KA relative to UGCAUGU
B20	0.00583 KA relative to UGCAUGU
B21	0.0145 KA relative to UGCAUGU
B22	0.00801 KA relative to UGCAUGU
B23	0.0123 KA relative to UGCAUGU
B24	0.00788 KA relative to UGCAUGU
B25	0.0101 KA relative to UGCAUGU
B26	0.0019 KA relative to UGCAUGU
B27	0.0102 KA relative to UGCAUGU
B28	0.0123 KA relative to UGCAUGU
B29	0.037 KA relative to UGCAUGU
B30	0.0179 KA relative to UGCAUGU
B31	0.0264 KA relative to UGCAUGU

Source: article PMC9911399, “Two distinct binding modes provide the RNA-binding protein RbFox with extraordinary sequence specificity”
